Laboratory results taken from PubChem BioAssay (Tox21).
Records with an inconclusive call do not appear. Active and inactive are the calls of the source. Unless noted, calls come from the whole dose curve; as a rule, active = well fitted curve in the direction sought with a large enough effect in the repeat runs; inconclusive = weak or mixed curves; inactive = no such curve, though single readings can be large; an effect the other way counts as inactive or inconclusive.

Experiments:
[1] = qHTS assay to identify small molecule antagonists of the thyroid receptor (TR) signaling pathway - cell viability counter screen (AID 743064); note: nearly all actives have a fitted effect of over 50% in size
Method in brief: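 Counter screen for cytotoxicity: compound plus T3 (1 nM final) on GH3.TRE-Luc cells, 23.5 h at 37 °C, then fluorescence viability readout with CellTiter-Fluor.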

[2] = qHTS assay to identify small molecule antagonists of the thyroid receptor (TR) signaling pathway (AID 743065); note: nearly all actives have a fitted effect of over 55% in size
Method in brief: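 GH3.TRE-Luc rat pituitary cells carrying two TR response elements driving luciferase were plated for 4 h, given compound plus 1 nM T3 (final), and incubated 23.5 h at 37 C. ONE-Glo luminescence measured reporter inhibition; CellTiter-Fluor fluorescence tracked cytotoxicity.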

[3] = test system: thyroid hormone receptor (rat, GH3 cells); experiment: qHTS assay to identify small molecule agonists of the thyroid receptor (TR) signaling pathway (AID 743066; calls by dose curve)
[4] = target: Estrogen receptor (Homo sapiens) (UniProt P03372); experiment: qHTS assay to identify small molecule antagonists of the estrogen receptor alpha (ER-alpha) signaling pathway (AID 743069; active = well fitted curve in the direction sought with a large enough effect in the signal ratio in the repeat runs, not every such curve was filed as active; the % refers to the signal ratio)
Chain of Estrogen receptor (Homo sapiens) (P03372 whole entry, looked up): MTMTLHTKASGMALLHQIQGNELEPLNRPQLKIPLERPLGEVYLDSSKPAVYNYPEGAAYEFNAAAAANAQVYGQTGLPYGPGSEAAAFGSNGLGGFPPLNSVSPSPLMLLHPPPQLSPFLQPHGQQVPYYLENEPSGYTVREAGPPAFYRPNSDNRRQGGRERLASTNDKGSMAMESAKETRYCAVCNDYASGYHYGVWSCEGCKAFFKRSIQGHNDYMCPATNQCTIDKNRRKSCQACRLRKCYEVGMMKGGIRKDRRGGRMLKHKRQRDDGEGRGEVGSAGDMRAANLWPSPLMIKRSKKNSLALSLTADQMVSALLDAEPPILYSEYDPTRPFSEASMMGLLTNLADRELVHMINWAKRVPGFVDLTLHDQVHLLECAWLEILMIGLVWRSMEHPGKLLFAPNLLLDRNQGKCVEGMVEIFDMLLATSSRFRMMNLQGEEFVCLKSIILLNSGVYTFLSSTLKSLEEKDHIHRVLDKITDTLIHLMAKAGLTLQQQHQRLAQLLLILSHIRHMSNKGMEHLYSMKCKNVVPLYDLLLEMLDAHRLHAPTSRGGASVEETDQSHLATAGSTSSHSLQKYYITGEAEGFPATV
Method in brief: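 Screening used a UAS-driven beta-lactamase reporter integrated into HEK293 cells expressing ER-alpha, stimulated with 17beta-estradiol alongside test compounds over 18 hr at 37C; signal came from LiveBLAzer B/G FRET fluorescence.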

[5] = target: Estrogen receptor (Homo sapiens) (UniProt P03372); experiment: qHTS assay to identify small molecule agonists of the estrogen receptor alpha (ER-alpha) signaling pathway (AID 743075; calls by dose curve)
[6] = target: Estrogen receptor (Homo sapiens) (UniProt P03372); experiment: qHTS assay to identify small molecule agonists of the estrogen receptor alpha (ER-alpha) signaling pathway using the BG1 cell line (AID 743079); conditions: BG1Luc4E2 cells, ERE-luciferase agonist, 22 h; note: nearly all actives have a fitted effect of over 20% in size; note: potency is the fitted concentration of half-maximal effect
[7] = qHTS assay to identify small molecule antagonists of the estrogen receptor alpha (ER-alpha) signaling pathway using the BG1 cell line (AID 743080; calls by dose curve;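 note: BG1 cells stimulated with 17beta-estradiol alongside compound; nearly all actives have a fitted effect of over 25% in size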)
Method in brief: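 BG1-Luc-4E2 cells (endogenous full-length ER-alpha, 4xERE luciferase) hormone-starved 5 days in charcoal-stripped FBS, plated 4,000/well for 24 h, then compound plus 17beta-estradiol for 21.5 h at 37 C; ONE-Glo luminescence read.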

[8] = qHTS assay to identify small molecule antagonists of the estrogen receptor alpha (ER-alpha) signaling pathway using the BG1 cell line - cell viability counter screen (AID 743081);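 note: compound given together with 17beta-estradiol as the ER stimulus; nearly all actives have a fitted effect of over 45% in size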
[9] = target: Aromatase (Homo sapiens) (UniProt P11511); experiment: qHTS assay to identify aromatase inhibitors (AID 743083); note: nearly all actives have a fitted effect of over 55% in size
Chain of Aromatase (Homo sapiens) (P11511 whole entry, looked up): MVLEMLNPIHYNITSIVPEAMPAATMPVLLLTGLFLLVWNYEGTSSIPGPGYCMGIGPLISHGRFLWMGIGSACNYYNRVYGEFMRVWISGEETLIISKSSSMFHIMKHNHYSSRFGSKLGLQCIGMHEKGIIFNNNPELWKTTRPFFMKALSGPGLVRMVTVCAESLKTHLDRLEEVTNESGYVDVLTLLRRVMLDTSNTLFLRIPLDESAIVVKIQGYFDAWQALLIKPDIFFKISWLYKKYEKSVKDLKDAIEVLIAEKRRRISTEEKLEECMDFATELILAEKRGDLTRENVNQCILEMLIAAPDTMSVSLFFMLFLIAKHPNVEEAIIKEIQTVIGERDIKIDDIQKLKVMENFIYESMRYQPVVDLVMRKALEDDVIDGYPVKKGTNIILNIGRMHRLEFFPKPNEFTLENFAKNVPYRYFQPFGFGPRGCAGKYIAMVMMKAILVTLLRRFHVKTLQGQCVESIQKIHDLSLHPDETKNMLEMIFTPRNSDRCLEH

[10] = qHTS assay to identify aromatase inhibitors - cell viability counter screen (AID 743084);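 note: cells stimulated with testosterone during compound exposure; nearly all actives have a fitted effect of over 55% in size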
[11] = target: Peroxisome proliferator-activated receptor gamma (Homo sapiens) (UniProt P37231); experiment: qHTS assay to identify small molecule agonists of the peroxisome proliferator-activated receptor gamma (PPARg) signaling pathway (AID 743094; active = well fitted activation curve with a large enough effect in the signal ratio in the repeat runs, not every such curve was filed as active; the % refers to the signal ratio)
Chain of Peroxisome proliferator-activated receptor gamma (Homo sapiens) (P37231 whole entry, looked up): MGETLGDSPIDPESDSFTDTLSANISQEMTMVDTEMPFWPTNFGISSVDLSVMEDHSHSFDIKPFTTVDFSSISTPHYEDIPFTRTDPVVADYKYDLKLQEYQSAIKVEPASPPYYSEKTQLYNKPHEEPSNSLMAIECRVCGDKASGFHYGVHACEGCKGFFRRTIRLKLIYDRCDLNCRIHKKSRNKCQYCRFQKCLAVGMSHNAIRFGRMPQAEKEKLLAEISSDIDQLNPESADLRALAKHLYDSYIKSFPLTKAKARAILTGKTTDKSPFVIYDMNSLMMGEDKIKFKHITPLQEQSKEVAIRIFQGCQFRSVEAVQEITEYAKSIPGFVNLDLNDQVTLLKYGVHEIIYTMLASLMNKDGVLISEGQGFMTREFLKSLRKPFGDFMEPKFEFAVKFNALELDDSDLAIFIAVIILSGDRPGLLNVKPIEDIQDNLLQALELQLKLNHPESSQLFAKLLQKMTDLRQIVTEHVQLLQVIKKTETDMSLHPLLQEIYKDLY
Method in brief: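 HEK293H PPARg-bla cells, 5 h settle at 37C/5% CO2; compound (DMSO) 17 h, 37C; B/G FRET substrate 1 h RT; fluorescence intensity read-out. qHTS format.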

[12] = target: Peroxisome proliferator-activated receptor gamma (Homo sapiens) (UniProt P37231); experiment: qHTS assay to identify small molecule antagonists of the peroxisome proliferator-activated receptor gamma (PPARg) signaling pathway (AID 743191; calls by dose curve; note: nearly all actives have a fitted effect of over 30% in size)
Method in brief: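 GeneBLAzer PPARg UAS-bla HEK293H cells carrying a UAS-driven beta-lactamase reporter were plated at 3000 cells/well, preincubated 5 h at 37C, then given compound for 17 h at 37C; LiveBLAzer B/G FRET substrate was read after 1 h at room temperature.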

[13] = qHTS assay to identify small molecule antagonists of the peroxisome proliferator-activated receptor gamma (PPARg) signaling pathway - cell viability counter screen (AID 743194); conditions: Potency: co-treated with 50 nM rosiglitazone; note: nearly all actives have a fitted effect of over 55% in size
Method in brief: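 PPARg-UAS-bla HEK293H cells were plated, rested 5 h at 37 C, then treated with compounds plus rosiglitazone (50 nM final) for 17 h at 37 C; viability was then read by CellTiter-Glo luminescence after 30 min at room temperature.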

[14] = qHTS assay for small molecule agonists of the antioxidant response element (ARE) signaling pathway (AID 743202; active = well fitted activation curve with a large enough effect in the signal ratio in the repeat runs, not every such curve was filed as active; the % refers to the signal ratio)
Method in brief: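 Steps: seed ARE-bla HepG2 cells (2,000/well); incubate 5 h at 37 C; add compounds by pin tool; incubate 16 h at 37 C; add FRET substrate; read fluorescence after 2 h at RT.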

[15] = qHTS assay for small molecule agonists of the antioxidant response element (ARE) signaling pathway - cell viability counter screen (AID 743203; calls by dose curve; note: nearly all actives have a fitted effect of over 55% in size)
Method in brief: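 Luminescence read-out (CellTiter-Glo, 30 min at room temperature) measured cell viability in the same wells as the ARE beta-lactamase reporter. HepG2 ARE-bla cells were treated with compounds for 16 hrs at 37C/5% CO2.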

[16] = qHTS assay for small molecule activators of the heat shock response signaling pathway - cell viability counter screen (AID 743209); note: nearly all actives have a fitted effect of over 50% in size
Method in brief: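 HSE-bla HeLa; 1500 cells/well; overnight 37 C, 5% CO2; compound 5 h 37 C; LiveBLAzer B/G substrate 2.5 h RT; CellTiter-Glo 30 min RT; luminescence.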

[17] = qHTS assay to identify small molecule antagonists of the estrogen receptor alpha (ER-alpha) signaling pathway - cell viability counter screen (AID 743074; calls by dose curve; note: nearly all actives have a fitted effect of over 45% in size)
[18] = target: Aryl hydrocarbon receptor (Homo sapiens) (UniProt P35869); experiment: qHTS assay to identify small molecule that activate the aryl hydrocarbon receptor (AhR) signaling pathway (AID 743085); note: nearly all actives have a fitted effect of over 15% in size; note: potency is the fitted concentration of half-maximal effect;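 for activation: HG2L7.5c1 human HepG2 liver cells with stably integrated DRE-driven firefly reporter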
Chain of Aryl hydrocarbon receptor (Homo sapiens) (P35869 whole entry, looked up): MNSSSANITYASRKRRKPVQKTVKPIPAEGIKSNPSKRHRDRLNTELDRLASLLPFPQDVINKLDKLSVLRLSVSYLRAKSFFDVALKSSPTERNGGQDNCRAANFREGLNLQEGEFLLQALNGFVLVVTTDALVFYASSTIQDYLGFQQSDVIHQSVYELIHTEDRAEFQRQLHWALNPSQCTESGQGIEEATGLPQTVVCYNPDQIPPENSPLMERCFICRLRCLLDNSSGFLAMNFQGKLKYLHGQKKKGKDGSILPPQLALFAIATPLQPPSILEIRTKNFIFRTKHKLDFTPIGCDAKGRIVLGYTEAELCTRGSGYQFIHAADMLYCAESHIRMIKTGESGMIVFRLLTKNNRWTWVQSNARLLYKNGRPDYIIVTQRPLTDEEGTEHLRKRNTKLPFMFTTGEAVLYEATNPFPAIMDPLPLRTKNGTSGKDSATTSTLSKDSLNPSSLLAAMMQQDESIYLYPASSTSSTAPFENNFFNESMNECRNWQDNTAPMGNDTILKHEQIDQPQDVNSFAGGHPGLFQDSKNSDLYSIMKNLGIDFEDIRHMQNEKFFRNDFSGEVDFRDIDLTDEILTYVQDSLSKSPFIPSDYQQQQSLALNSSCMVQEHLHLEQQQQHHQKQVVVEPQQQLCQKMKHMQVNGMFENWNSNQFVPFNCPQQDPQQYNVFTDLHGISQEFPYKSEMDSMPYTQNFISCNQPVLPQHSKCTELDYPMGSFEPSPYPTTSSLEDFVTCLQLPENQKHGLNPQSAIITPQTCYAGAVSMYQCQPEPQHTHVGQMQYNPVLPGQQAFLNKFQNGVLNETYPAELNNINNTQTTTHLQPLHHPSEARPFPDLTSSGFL
Method in brief: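 Measured in HG2L7.5c1 cells: CellTiter-Fluor signal (30 min incubation, 37C) for viability, then luciferase luminescence (30 min, room temperature). Compound contact time was 24 h at 37C, following a 5 h pre-incubation.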

[19] = qHTS assay to identify small molecule that activate the aryl hydrocarbon receptor (AhR) signaling pathway - cell viability counter screen (AID 743086);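 note: HepG2 liver cells carrying the AhR DRE luciferase reporter; nearly all actives have a fitted effect of over 45% in size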
Method in brief: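 HepG2-AhR-luc (HG2L7.5c1) cells, 4000/well, were preincubated 5 h at 37C, exposed to compound in qHTS format for 24 hr at 37C, then given CellTiter-Fluor for 30 min; viability was read as fluorescence in the reporter wells.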

[20] = qHTS assay for small molecule activators of the heat shock response signaling pathway (AID 743210; active = well fitted activation curve with a large enough effect in the signal ratio in the repeat runs, with a control signal flat, not every such curve was filed as active; the % refers to the signal ratio;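 note: HeLa cells with beta-lactamase reporter driven by heat shock elements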)
Method in brief: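 Activation of heat shock element-controlled beta-lactamase expression is measured in HeLa cells by LiveBLAzer FRET fluorescence, with compound exposure lasting 5 h at 37 C and substrate loading 2.5 h at room temperature.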
% is set by controls: 0 for no effect and ±100 for the full control effect.

COP(=S)(OC)Oc1ccc(S(N)(=O)=O)cc1
inactive: Potency [1] | Potency [2] | Potency [3] | Potency [4] | Potency [5] | activation ([6]; at 70.3 µM (top of the series)) 10.7% | Potency [7] | Potency [8] | Potency [9] | Potency [10] | outcome [11] | Potency [12] | Potency [13] | Potency [14] | Potency [15] | Potency [16]

c1coc(-c2nc3ccccc3[nH]2)c1
inactive: Potency [1] | Potency [2] | Potency [3] | Potency [4] | outcome [17] | Potency [8] | Potency [9] | Potency [10] | outcome [19] | outcome [11] | Potency [12] | Potency [13] | Potency [14] | Potency [15] | Potency [16] | outcome [20]
active: Potency [6] 30.6 µM | Potency [18] 30.6 µM

CCC(C)n1c(=O)[nH]c(C)c(Br)c1=O (stereo not given)
inactive: Potency [1] | Potency [2] | Potency [3] | Potency [4] | outcome [17] | Potency [5] | activation ([6]; at 70.3 µM (top of the series)) 1.5% | Potency [7] | Potency [8] | Potency [9] | Potency [10] | outcome [19] | outcome [11] | Potency [12] | Potency [13] | Potency [15] | outcome [20]

CCCCP(CCCC)CCCC
inactive: Potency [1] | Potency [2] | Potency [3] | Potency [4] | outcome [17] | Potency [5] | activation ([6]; at 70.3 µM (top of the series)) 0.877% | Potency [7] | Potency [8] | Potency [9] | Potency [10] | Potency [18] | outcome [19] | Potency [13] | Potency [14] | Potency [15] | Potency [16] | outcome [20]

CCCCc1ccc(O)cc1
inactive: Potency [1] | Potency [2] | Potency [3] | Potency [4] | outcome [17] | Potency [5] | activation ([6]; at 70.3 µM (top of the series)) 12.6% | Potency [7] | Potency [8] | Potency [10] | Potency [18] | outcome [19] | outcome [11] | Potency [12] | Potency [13] | Potency [15] | Potency [16] | outcome [20]

O=C(CCCN1CCC(n2c(=O)[nH]c3ccccc32)CC1)c1ccc(F)cc1
inactive: Potency [1] | Potency [2] | Potency [3] | Potency [4] | outcome [17] | Potency [5] | activation ([6]; at 32.5 µM (top of the series)) -6.79% | Potency [7] | Potency [8] | Potency [9] | Potency [10] | outcome [19] | outcome [11] | Potency [13] | Potency [15] | Potency [16] | outcome [20]

C[N+](C)=CCl
inactive: Potency [1] | Potency [2] | Potency [3] | Potency [4] | outcome [17] | Potency [5] | activation ([6]; at 70.3 µM (top of the series)) 20.5% | Potency [7] | Potency [8] | Potency [9] | Potency [10] | outcome [19] | outcome [11] | Potency [12] | Potency [13] | Potency [15] | Potency [16] | outcome [20]

BrCCCCCCBr
inactive: Potency [1] | Potency [2] | Potency [3] | Potency [4] | outcome [17] | Potency [5] | activation ([6]; at 70.3 µM (top of the series)) -3.68% | Potency [7] | Potency [8] | Potency [9] | Potency [10] | outcome [19] | outcome [11] | Potency [12] | Potency [13] | Potency [15] | Potency [16] | outcome [20]
